About 2,000 (36%) of roughly 5,500 compounds were called active. Inconclusive results (about 18%) are left out. Cut-off read from the data, not from the text of the source: active = normalized growth mostly below about 0.91 (no sharp cut-off); inconclusive = no clear call, values can overlap the other calls; inactive = mostly above about 0.92. This is one part of the list.
Assay: chemical genetic growth profiling, strain panel (AID 1159580);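 note: tested at 20 µM; growth read once vehicle control cultures reached saturation at 30 °C; 1 = growth at the plate median or of vehicle wells; lower values mean less growth of the strain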
Conditions: growth OD

Measured: normalized growth

Nc1ncnc2c1ncn2[C@@H]1O[C@H](CO)[C@@H](O)[C@@H]1O
inactive: S. cerevisiae deletion strains, locus YJR075W, strain HOC1, hits give low values 1.02 | S. cerevisiae deletion strains, locus YKL009W, strain mrt4, hits give low values 1.08 | S. cerevisiae deletion strains, locus YKL068W, hits give low values 1.01 | S. cerevisiae deletion strains, locus YKL085W, strain MDH1 (second series), hits give low values 1 | S. cerevisiae deletion strains, locus YKL085W, strain MDH1, hits give low values 1 | S. cerevisiae deletion strains, locus YKL160W, strain elf1, hits give low values 1 | S. cerevisiae deletion strains, locus YKL190W, strain CNB1, hits give low values 0.996 | S. cerevisiae deletion strains, locus YKR001C, strain vps1, hits give low values 1.04 | S. cerevisiae deletion strains, locus YKR026C, strain gcn3, hits give low values 1.01 | S. cerevisiae deletion strains, locus YKR091W, strain srl3, hits give low values 1.01 | S. cerevisiae deletion strains, locus YLL001W, strain dnm1, hits give low values 1.02 | S. cerevisiae deletion strains, locus YLL026W, hits give low values 1 | S. cerevisiae deletion strains, locus YLL041C, strain sdh2, hits give low values 1.01 | S. cerevisiae deletion strains, locus YLR027C, strain aat2, hits give low values 1.01 | S. cerevisiae deletion strains, locus YLR039C, strain RIC1, hits give low values 1.02 | S. cerevisiae deletion strains, locus YLR058C, strain SHM2, hits give low values 1.01 | S. cerevisiae deletion strains, locus YLR102C, strain apc9, hits give low values 1.02 | S. cerevisiae deletion strains, locus YLR113W, strain HOG1, hits give low values 1 | S. cerevisiae deletion strains, locus YLR221C, strain rsa3, hits give low values 1.01 | S. cerevisiae deletion strains, locus YLR258W, strain gsy2, hits give low values 1.01 | S. cerevisiae deletion strains, locus YLR262C, strain YPT6 (second series), hits give low values 1.03 | S. cerevisiae deletion strains, locus YLR262C, strain YPT6, hits give low values 1.03 | S. cerevisiae deletion strains, locus YLR268W, strain sec22, hits give low values 1.04 | S. cerevisiae deletion strains, locus YLR320W, strain mms22, hits give low values 1 | S. cerevisiae deletion strains, locus YLR330W, strain CHS5, hits give low values 1.01 | S. cerevisiae deletion strains, locus YLR342W, strain FKS1 (second series), hits give low values 0.989 | S. cerevisiae deletion strains, locus YLR342W, strain FKS1, hits give low values 1.01 | S. cerevisiae deletion strains, locus YLR357W, strain rsc2, hits give low values 1.04 | S. cerevisiae deletion strains, locus YLR370C, strain arc18, hits give low values 1.02 | S. cerevisiae deletion strains, locus YLR371W, strain rom2, hits give low values 1.02 | S. cerevisiae deletion strains, locus YLR384C, strain iki3, hits give low values 1.01 | S. cerevisiae deletion strains, locus YLR418C, strain cdc73, hits give low values 1.05 | S. cerevisiae deletion strains, locus YML016C, strain PPZ1, hits give low values 1.01 | S. cerevisiae deletion strains, locus YML032C, strain rad52, hits give low values 1.03 | S. cerevisiae deletion strains, locus YML120C, strain ndi1, hits give low values 1.01 | S. cerevisiae deletion strains, locus YML124C, strain tub3, hits give low values 1.03 | S. cerevisiae deletion strains, locus YMR058W, strain fet3, hits give low values 1.02 | S. cerevisiae deletion strains, locus YMR078C, strain ctf18, hits give low values 1.03 | S. cerevisiae deletion strains, locus YMR125W, strain sto1, hits give low values 1.01 | S. cerevisiae deletion strains, locus YMR129W, hits give low values 1.01 | S. cerevisiae deletion strains, locus YMR205C, strain PFK2, hits give low values 1.03 | S. cerevisiae deletion strains, locus YMR223W, strain ubp8, hits give low values 1.03 | S. cerevisiae deletion strains, locus YMR231W, strain pep5, hits give low values 1.01 | S. cerevisiae deletion strains, locus YMR263W, strain SAP30, hits give low values 1.01 | S. cerevisiae deletion strains, locus YMR307W, strain GAS1, hits give low values 1.01 | S. cerevisiae deletion strains, locus YNL067W, strain RPL9B, hits give low values 1.01 | S. cerevisiae deletion strains, locus YNL071W, strain lat1, hits give low values 1.02 | S. cerevisiae deletion strains, locus YNL128W, strain TEP1, hits give low values 1.02 | S. cerevisiae deletion strains, locus YNL153C, strain GIM3, hits give low values 1.01 | S. cerevisiae deletion strains, locus YNL183C, strain NPR1, hits give low values 0.952 | S. cerevisiae deletion strains, locus YNL209W, strain ssb2, hits give low values 1.01 | S. cerevisiae deletion strains, locus YNL233W, strain BNI4, hits give low values 1.02 | S. cerevisiae deletion strains, locus YNL248C, strain rpa49, hits give low values 1.01 | S. cerevisiae deletion strains, locus YNL250W, strain rad50, hits give low values 1.03 | S. cerevisiae deletion strains, locus YNL271C, strain bni1, hits give low values 1.03 | S. cerevisiae deletion strains, locus YNL298W, strain CLA4, hits give low values 1.02 | S. cerevisiae deletion strains, locus YNL307C, strain MCK1, hits give low values 1.03 | S. cerevisiae deletion strains, locus YNL322C, strain KRE1 (second series), hits give low values 1.02 | S. cerevisiae deletion strains, locus YNL322C, strain KRE1, hits give low values 1.01 | S. cerevisiae deletion strains, locus YNR049C, strain mso1, hits give low values 1.02 | S. cerevisiae deletion strains, locus YNR052C, strain pop2, hits give low values 1.03 | S. cerevisiae deletion strains, locus YOL006C, strain TOP1, hits give low values 1.06 | S. cerevisiae deletion strains, locus YOL012C, strain htz1 1.2 | S. cerevisiae deletion strains, locus YOL147C, strain pex11, hits give low values 1.03 | S. cerevisiae deletion strains, locus YOR001W, strain rrp6, hits give low values 1.02 | S. cerevisiae deletion strains, locus YOR061W, strain CKA2, hits give low values 1.02 | S. cerevisiae deletion strains, locus YOR069W, strain VPS5, hits give low values 1 | S. cerevisiae deletion strains, locus YOR070C, strain gyp1, hits give low values 1.02 | S. cerevisiae deletion strains, locus YOR080W, strain dia2, hits give low values 1 | S. cerevisiae deletion strains, locus YOR083W, strain WHI5, hits give low values 1.01 | S. cerevisiae deletion strains, locus YOR106W, strain vam3, hits give low values 1.01 | S. cerevisiae deletion strains, locus YOR136W, strain idh2, hits give low values 1.03 | S. cerevisiae deletion strains, locus YOR144C, strain elg1, hits give low values 1.03 | S. cerevisiae deletion strains, locus YOR184W, strain ser1, hits give low values 1.05 | S. cerevisiae deletion strains, locus YOR231W, strain MKK1, hits give low values 0.981 | S. cerevisiae deletion strains, locus YOR265W, strain rbl2, hits give low values 1 | S. cerevisiae deletion strains, locus YOR270C, strain vph1, hits give low values 1.06 | S. cerevisiae deletion strains, locus YOR290C, strain snf2, hits give low values 1.03 | S. cerevisiae deletion strains, locus YOR316C, strain cot1, hits give low values 1.03 | S. cerevisiae deletion strains, locus YPL051W, strain arl3, hits give low values 1.01 | S. cerevisiae deletion strains, locus YPL055C, strain LGE1, hits give low values 1.04 | S. cerevisiae deletion strains, locus YPL078C, strain atp4, hits give low values 1.02 | S. cerevisiae deletion strains, locus YPL106C, strain sse1, hits give low values 1.02 | S. cerevisiae deletion strains, locus YPL240C, strain hsp82, hits give low values 1.03 | S. cerevisiae deletion strains, locus YPL241C, strain CIN2, hits give low values 1 | S. cerevisiae deletion strains, locus YPL256C, strain CLN2, hits give low values 0.963 | S. cerevisiae deletion strains, locus YPR119W, strain clb2, hits give low values 1.03 | S. cerevisiae deletion strains, locus YPR141C, strain kar3, hits give low values 1.03 | S. cerevisiae deletion strains, locus YPR163C, strain tif3, hits give low values 1.04 | S. cerevisiae deletion strains, locus YPR167C, strain met16, hits give low values 1.03 | S. cerevisiae deletion strains, strain wtn01, hits give low values 1.02 | S. cerevisiae strains, strain wild type, hits give low values 1.01
